Data from PubChem BioAssay AID743126 (The Scripps Research Institute Molecular Screening Center, 2013).
Out of some 370,000 compounds screened, about 2,100 (0.57%) were called active. This excerpt belongs to a sample that is enriched for actives. A number with no mark means an inactive call.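 Rule for the calls: active = inhibition above mean plus 3 SD of compounds lying within the high and low control bounds (cut at about 19% in these data); inactive = the rest.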

These compounds were tested against Group 3 secretory phospholipase A2 (Homo sapiens) (UniProt Q9NZ20) (assay: human group III sPLA2 inhibitors, primary screen, biochemical, QFRET, BODIPY PC-A2 liposome substrate (AID 743126;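 note: 0% = median of test compound wells and 100% = no enzyme DMSO wells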)). Details: QFRET BODIPY PC-A2 liposome hydrolysis, fluorescence; at 12.2 µM; stronger effect = higher value.
Group 3 secretory phospholipase A2 (Homo sapiens), sequence (Q9NZ20 whole entry, looked up): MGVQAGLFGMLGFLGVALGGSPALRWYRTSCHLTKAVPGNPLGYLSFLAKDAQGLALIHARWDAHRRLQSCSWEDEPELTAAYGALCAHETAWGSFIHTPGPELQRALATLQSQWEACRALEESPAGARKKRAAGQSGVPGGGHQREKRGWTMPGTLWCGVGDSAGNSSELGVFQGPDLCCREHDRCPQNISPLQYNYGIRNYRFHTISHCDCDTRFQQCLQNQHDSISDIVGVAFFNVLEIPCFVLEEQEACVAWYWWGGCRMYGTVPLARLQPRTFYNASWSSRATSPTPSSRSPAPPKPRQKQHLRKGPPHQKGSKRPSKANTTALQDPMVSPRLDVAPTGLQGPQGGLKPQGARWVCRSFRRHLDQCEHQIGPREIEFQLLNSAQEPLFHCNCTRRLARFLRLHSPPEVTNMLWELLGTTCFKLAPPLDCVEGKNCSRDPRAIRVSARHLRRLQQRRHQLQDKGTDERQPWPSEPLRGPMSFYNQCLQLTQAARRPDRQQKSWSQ

Question: Which inhibition does the source give for `CCn1c(SCC(C)=O)nc2sc3c(c2c1=O)CCCC3` here?
Answer: Its inhibition is -63%.

Question: How did the inhibition turn out when `COC(CNC(=O)[C@H](Cc1ccccc1)NC1(C(=O)NC2CCCCC2)CCCCC1)OC` was run?
Answer: Its inhibition is -3.08%.

Question: For `O=C(OCC#CCSc1nnc(-c2ccco2)o1)c1ccc(F)cc1`, which inhibition is on record?
Answer: The inhibition was 1.02%.

Question: How did the inhibition turn out when `Cc1ccccc1CN1CCCCC(NC(=O)Nc2ccccc2F)C1=O` (configuration not stated) was run?
Answer: Its inhibition is 4.74%.

Question: `CC(C)(c1ccccc1)c1ccc(OCCN)cc1` was tested. Which inhibition did it give?
Answer: The inhibition was 23.6% (active).

Question: `C/C(=N\NC(=S)Nc1ccc(C)cc1)c1cc2ccccc2o1` was tested. Which inhibition did it give?
Answer: Its inhibition is 23.9% (active).

Question: `COC(=O)[C@]1(C#N)CC(=O)N(CC2CCCCC2)[C@@H]1c1ccccc1` was tested. Which inhibition did it give?
Answer: The inhibition was 4.27%.

Question: `COc1ccc(N2CCN(CCNS(=O)(=O)c3ccc(C(C)(C)C)cc3)CC2)cc1` was tested. Which inhibition did it give?
Answer: Its inhibition is -8.25%.

Question: `COc1ccccc1NC(=O)COC(=O)COc1ccccc1F` was tested. Which inhibition did it give?
Answer: The inhibition was -4.78%.

Question: `Nc1ccc2[nH]c(=S)sc2c1` was tested. Which inhibition did it give?
Answer: Its inhibition is 1.91%.

Question: Which inhibition does the source give for `COC(=O)[C@H](C(C)C)N(CCc1cn(Cc2ccccc2)nn1)S(=O)(=O)c1ccc(F)cc1Br` here?
Answer: The inhibition was -2.33%.

Question: Which inhibition does the source give for `Cc1cc(NCCc2c[nH]c3ccccc23)ccc1Oc1cccnc1` here?
Answer: Its inhibition is 24.1% (active).

Question: With `O=C(NN=Cc1ccco1)C(=O)Nc1ccc(Cl)c([N+](=O)[O-])c1` as the compound, how does the inhibition read?
Answer: Its inhibition is 3.31%.

Question: With `CCOC(=O)C(C)n1cnc2c(nnn2-c2ccc(F)cc2)c1=O` (configuration not stated) as the compound, how does the inhibition read?
Answer: Its inhibition is 10.8%.

Question: `C=CCN1[C@@H](Cc2ccccc2)COc2cccc(N3CCSCC3)c2S1(=O)=O` was tested. Which inhibition did it give?
Answer: The inhibition was -0.87%.

Question: How did the inhibition turn out when `CC(=O)OCCN1CCCC12CCC(c1ccccc1)CC2` (configuration not stated) was run?
Answer: Its inhibition is 11.1%.

Question: `NS(=O)(=O)c1ccc(CNC(=S)NC(=O)c2ccco2)cc1` was tested. Which inhibition did it give?
Answer: Its inhibition is -1.55%.

Question: For `CCCCOc1ccc(CSC(=N)N)cc1[N+](=O)[O-]`, which inhibition is on record?
Answer: The inhibition was 34.6% (active).

Question: How did the inhibition turn out when `COC(=O)c1cccnc1NC(=S)NC(C)C` was run?
Answer: The inhibition was 11.5%.

Question: With `O=C(CC(=O)N/N=C\c1cccc(Cl)c1Cl)NCc1ccccc1` as the compound, how does the inhibition read?
Answer: Its inhibition is -20.8%.

Question: For `C=CCN(Cc1ccc2c(c1)OCO2)C(C#CC1CC1)C(C)(C)C` (configuration not stated), which inhibition is on record?
Answer: The inhibition was 7.02%.

Question: How did the inhibition turn out when `C=CCn1c(-c2ccc3[nH]c(C)c(C)c3c2)n[nH]c1=S` was run?
Answer: Its inhibition is -0.35%.

Question: How did the inhibition turn out when `COC(=O)c1ccccc1-n1cc(COC(=O)NCCc2ccccc2)nn1` was run?
Answer: The inhibition was 6.94%.

Question: How did the inhibition turn out when `S=C(Nc1ccc(Br)cc1Cl)NC1CCN(Cc2ccccc2)CC1` was run?
Answer: Its inhibition is 0.32%.

Question: `C=CS(=O)(=O)N(Cc1nnn(Cc2ccccc2)c1Br)[C@H](C(=O)OC)C(C)C` was tested. Which inhibition did it give?
Answer: The inhibition was 4.97%.

Question: For `CCCCn1c(N)c(N(CCOC)C(=O)CSCC(=O)Nc2cccc(C)c2)c(=O)[nH]c1=O`, which inhibition is on record?
Answer: Its inhibition is 0.3%.

Question: For `O=C(NNc1nc(N2CCCC2)nc(N2CCCC2)n1)c1ccccc1`, which inhibition is on record?
Answer: Its inhibition is -2.93%.

Question: `Cc1cccc(NC(=S)NCc2ccc3[nH]c4c(c3c2)CCCC4)c1` was tested. Which inhibition did it give?
Answer: The inhibition was -9.81%.

Question: Which inhibition does the source give for `Cc1ccc(C2CC(c3cccc(C)c3)n3nc(N)nc3N2)cc1` (configuration not stated) here?
Answer: Its inhibition is 25.2% (active).

Question: With `Cc1ccc(NC(=O)Nc2cc(C)nn2-c2ccccc2)cc1` as the compound, how does the inhibition read?
Answer: The inhibition was 3.2%.

Question: Which inhibition does the source give for `Brc1ccccc1C1Nc2cccc3cccc(c23)N1` here?
Answer: Its inhibition is 27.1% (active).

Question: `Cn1c2c(c(=O)n(C)c1=O)[C@@H]1c3c(ccc4ccccc34)OC[C@@H]1CO2` was tested. Which inhibition did it give?
Answer: The inhibition was 1.04%.

Question: With `Cc1ccc(Nc2ccccc2N)cc1` as the compound, how does the inhibition read?
Answer: The inhibition was -1.96%.

Question: `COC(=O)[C@]12C[C@H](CC(=O)NCc3ccccc3)C(=O)N(CCc3ccc(OC)c(OC)c3)C1=C[C@H](C(C)(C)C)O[C@@H]2C` was tested. Which inhibition did it give?
Answer: Its inhibition is -21.4%.

Question: How did the inhibition turn out when `c1ccc(C2=Nc3cccc4cccc(c34)N2)cc1` was run?
Answer: The inhibition was 38.6% (active).

Question: For `COc1ccc2c(c1)c(=Cc1ccc(N(C)C)cc1)c1cc(-c3ccccc3)[n+](C)n12`, which inhibition is on record?
Answer: Its inhibition is 31.7% (active).

Question: For `CCC(=O)Nc1ccc2c(c1)C(=O)N(C)[C@H]1CC[C@H](CC(=O)NCCOC)O[C@@H]1CO2`, which inhibition is on record?
Answer: The inhibition was -9.58%.
